Experiment in all cases: NCI-60 one-dose screen, 48 h (100 = growth as untreated, 0 = no growth, -100 = all killed)
One experiment deals with NCI-H23 lung. The conditions noted are these: 10 µM unless noted.
The next experiment relates to NCI-H226 lung. Conditions: 10 µM unless noted.
In a further experiment the test system is NCI-H322M lung. The conditions noted are these: 10 µM unless noted.
The next experiment has as its system HOP-62 NSCLC. The conditions noted are these: 10 µM unless noted.
Another experiment concerns HOP-92 NSCLC. Conditions: 10 µM unless noted.
For another experiment, the system named is NCI-H522 lung. The conditions noted are these: 10 µM.
In a further experiment the test system is 786-0 renal. Conditions: 10 µM unless noted.
For the next experiment, the system named is COLO 205 colon. The conditions noted are these: 10 µM unless noted.
In another experiment the test system is DU-145 prostate. Conditions: 10 µM unless noted.
In a further experiment the test system is MALME-3M melanoma. Conditions: 10 µM unless noted.
The next experiment deals with MDA-MB-231 breast. Conditions: 10 µM unless noted.
In the next experiment the test system is RXF 393 renal. The conditions noted are these: 10 µM unless noted.
For a further experiment, the system named is SF-268 CNS. Conditions: 10 µM unless noted.
A further experiment deals with SF-295 CNS. Conditions: 10 µM unless noted.
In a further experiment the test system is SF-539 CNS. Conditions: 10 µM unless noted.
The next experiment relates to UACC-257 melanoma. The conditions noted are these: 10 µM unless noted.
A further experiment has as its system M14 melanoma. The conditions noted are these: 10 µM unless noted.
A further experiment concerns A549/ATCC NSCLC. Conditions: 10 µM unless noted.
The subject of another experiment is K-562 leukemia. Conditions: 10 µM unless noted.

This is part of a sample that, as a whole, favours compounds with a hit. Of some 83,000 tested, about 20% had one in any assay.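 96-well plates, one dose, 48 hours. Percent growth reported; active if below 10.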 A number with no mark means an inactive call. Active and inactive are the calls of the source.

With `C[N+]1(C)C2CC[C@@H]1CC(OC(=O)C(O)c1ccccc1)C2` (stereo partly drawn), the growth in the experiment on NCI-H23 lung was 95.9%; in the experiment on NCI-H226 lung, 84.7%; with NCI-H322M lung, 97.8%; in the experiment with HOP-62 NSCLC, 117%; in the experiment on HOP-92 NSCLC it was 91.4%; in the experiment with NCI-H522 lung it was 110%. Besides, the growth in the experiment on 786-0 renal was 104%; in the experiment with COLO 205 colon it was 129%; with DU-145 prostate, 127%; in the experiment with MALME-3M melanoma, 94.1%; in the experiment with MDA-MB-231 breast, 107%; in the experiment on RXF 393 renal, 111%. In addition, the growth with SF-268 CNS is 114%; in the experiment with SF-295 CNS, 104%; in the experiment with SF-539 CNS, 108%; with UACC-257 melanoma, 110%; in the experiment on M14 melanoma, 105%.

Consider `Nc1ccccc1C#Cc1ccccc1C#Cc1ccc(OCCCCCCOc2ccc(C#Cc3ccccc3C#Cc3ccccc3N)cc2)cc1`, for which the growth in the experiment on NCI-H23 lung was 95.3%; with NCI-H226 lung it was 99.6%; in the experiment on NCI-H322M lung it was 106%; with HOP-62 NSCLC, 93.9%; with HOP-92 NSCLC, 88.8%; with A549/ATCC NSCLC, 106%. The growth with 786-0 renal is 89.8%; with COLO 205 colon, 96.7%; with DU-145 prostate, 121%; in the experiment on K-562 leukemia it was 121%; in the experiment on MALME-3M melanoma, 97.2%; with MDA-MB-231 breast, 86%. Moreover, the growth with RXF 393 renal is 75.3%; in the experiment on SF-268 CNS it was 121%; in the experiment with SF-295 CNS, 106%; in the experiment with SF-539 CNS, 97.8%; in the experiment on UACC-257 melanoma it was 101%; with M14 melanoma, 108%.

As for `C[C@]12CCC(=O)C=C1CC[C@H]1[C@@H]3C[C@@H](O)[C@](O)(C(=O)CO)[C@@]3(C)C[C@H](O)[C@@]12F`, the growth in the experiment with NCI-H23 lung was 110%; in the experiment on NCI-H226 lung, 83.1%; in the experiment on NCI-H322M lung it was 128%; in the experiment with HOP-62 NSCLC, 101%; with HOP-92 NSCLC, 80.3%; in the experiment with A549/ATCC NSCLC, 63.1%. Also, the growth with 786-0 renal was 111%; with COLO 205 colon, 103%; in the experiment on DU-145 prostate, 92.4%; in the experiment on K-562 leukemia it was 110%; in the experiment on MALME-3M melanoma, 87%; in the experiment on MDA-MB-231 breast, 102%. Also, the growth with RXF 393 renal is 137%; in the experiment on SF-268 CNS, 85.5%; in the experiment with SF-295 CNS it was 104%; in the experiment on SF-539 CNS, 91.9%; with UACC-257 melanoma, 82.1%; in the experiment with M14 melanoma, 85.6%.

For the compound `Cc1cc2c(cc1C)[n+](Cc1ccc3ccccc3n1)cn2Cc1ccc2ccccc2n1`, the growth was 1.58% (active) in the experiment on NCI-H23 lung; 9.61% (active) in the experiment on NCI-H226 lung; 36% in the experiment with NCI-H322M lung; 4.38% (active) in the experiment on HOP-62 NSCLC; -27.3% (active) with HOP-92 NSCLC; 30.4% in the experiment with A549/ATCC NSCLC. Besides, the growth is 11.2% in the experiment on 786-0 renal; -61.5% (active) in the experiment on COLO 205 colon; 24.1% in the experiment on DU-145 prostate; -0.971% (active) in the experiment on K-562 leukemia; -28% (active) in the experiment on MALME-3M melanoma; -7.81% (active) with MDA-MB-231 breast. Moreover, the growth in the experiment with RXF 393 renal was -6.38% (active); in the experiment on SF-268 CNS, 16.8%; with SF-295 CNS it was 5.16% (active); with SF-539 CNS, 14.8%; with UACC-257 melanoma it was -16.6% (active); with M14 melanoma, -13.3% (active).

For the compound `COc1ccc(N2CCN(CC(=O)N3CCN(c4nnc(-c5ccc(Cl)cc5)c(-c5ccc(Cl)cc5)n4)CC3)CC2)cc1`, the growth in the experiment on NCI-H23 lung is 81.7%; in the experiment on NCI-H226 lung it was 57.9%; with NCI-H322M lung, 69.3%; in the experiment on HOP-62 NSCLC it was 93.3%; in the experiment with HOP-92 NSCLC, 50.3%; with A549/ATCC NSCLC, -8.6% (active). Besides, the growth with 786-0 renal was 60.4%; in the experiment with COLO 205 colon, 86%; with DU-145 prostate, 70.6%; in the experiment with K-562 leukemia it was 22.3%; in the experiment on MALME-3M melanoma, 81.7%; in the experiment with MDA-MB-231 breast, 84.1%. Also, the growth with SF-268 CNS was 69.8%; in the experiment with SF-295 CNS, 53.9%; in the experiment on SF-539 CNS, 30.7%; with M14 melanoma it was 59.8%.

`Cc1onc(-c2ccccc2Cl)c1C(=O)N[C@@H]1C(=O)N2[C@@H]1SC(C)(C)[C@@H]2C(=O)O`: the growth in the experiment on NCI-H23 lung is 112%; with NCI-H226 lung it was 99.2%; in the experiment on NCI-H322M lung it was 104%; in the experiment on HOP-62 NSCLC, 97.1%; in the experiment on HOP-92 NSCLC, 110%; in the experiment on NCI-H522 lung, 96.1%. The growth in the experiment on 786-0 renal is 99%; in the experiment on COLO 205 colon, 109%; in the experiment with DU-145 prostate, 123%; in the experiment on K-562 leukemia it was 91.6%; in the experiment with MALME-3M melanoma it was 94.2%; in the experiment on MDA-MB-231 breast, 113%. Moreover, the growth was 115% in the experiment on RXF 393 renal; 110% in the experiment on SF-268 CNS; 104% in the experiment with SF-295 CNS; 112% with SF-539 CNS; 108% in the experiment with UACC-257 melanoma; 98.2% in the experiment with M14 melanoma.

As for `CCOc1cc(/C=C/C(=O)C(C(=O)/C=C/c2ccc(OC(=O)CNc3nc4ccccc4[nH]3)c(OCC)c2)C(=O)CNc2nc3ccccc3[nH]2)ccc1OC(=O)CNc1nc2ccccc2[nH]1`, the growth is 6.88% (active) in the experiment with NCI-H23 lung; -10.9% (active) in the experiment on NCI-H226 lung; 23.2% with NCI-H322M lung; 10.1% in the experiment with HOP-62 NSCLC; -13% (active) in the experiment on HOP-92 NSCLC; -47.7% (active) in the experiment on 786-0 renal. Moreover, the growth with COLO 205 colon is -41.8% (active); in the experiment on DU-145 prostate it was -24.8% (active); in the experiment with K-562 leukemia, -26.2% (active); in the experiment on MALME-3M melanoma it was -35.1% (active); with MDA-MB-231 breast it was -16.3% (active); in the experiment with RXF 393 renal, -71.4% (active). Further, the growth with SF-268 CNS was 8.48% (active); with SF-295 CNS, -20.4% (active); in the experiment on SF-539 CNS, -33.4% (active); in the experiment with UACC-257 melanoma it was 21.1%; with M14 melanoma it was -6.17% (active).

As to `[N-]=[N+]=NCc1cccc(/C(O)=C/C(=O)C(=O)O)c1`, the growth in the experiment with NCI-H23 lung was 85.4%; in the experiment with NCI-H226 lung, 86.1%; in the experiment with NCI-H322M lung it was 93.8%; in the experiment with HOP-62 NSCLC it was 94.5%; in the experiment with HOP-92 NSCLC, 92.7%; in the experiment with A549/ATCC NSCLC, 93.6%. The growth in the experiment with 786-0 renal is 97.3%; in the experiment on COLO 205 colon, 99.6%; in the experiment with DU-145 prostate, 92.1%; in the experiment on K-562 leukemia, 110%; in the experiment with MALME-3M melanoma, 91.5%; in the experiment on MDA-MB-231 breast, 88.4%. The growth was 24.6% in the experiment with RXF 393 renal; 91.5% with SF-268 CNS; 143% in the experiment with SF-295 CNS; 100% in the experiment on SF-539 CNS; 100% in the experiment on UACC-257 melanoma; 118% in the experiment on M14 melanoma.

Turning to `O=C(Nc1nc(-c2ccc(Cl)cc2)cs1)c1cc(-c2ccc(Br)cc2)nc2ccc(Cl)cc12`, the growth in the experiment with NCI-H23 lung was 33.5%; in the experiment with NCI-H226 lung it was 71.2%; with NCI-H322M lung it was 92.1%; in the experiment on HOP-62 NSCLC, 37.2%; in the experiment with HOP-92 NSCLC, 5.28% (active); with NCI-H522 lung it was 75.3%. Further, the growth was 43% in the experiment on 786-0 renal; 89.1% in the experiment on COLO 205 colon; 55.6% in the experiment with DU-145 prostate; 25.2% in the experiment on K-562 leukemia; 44.6% with MALME-3M melanoma; 37.8% with MDA-MB-231 breast. Moreover, the growth with RXF 393 renal was 98.6%; in the experiment on SF-268 CNS, 31.6%; in the experiment on SF-295 CNS, 91%; with SF-539 CNS, 2.4% (active); with M14 melanoma it was -16.8% (active).

Turning to `CC(=O)N1N=C(c2ccc(Cl)cc2)CC1c1c(C)nn(-c2ccccc2)c1N(C)Cc1ccccc1` (stereo not drawn), the growth in the experiment with NCI-H23 lung was 78.3%; in the experiment on NCI-H226 lung, 67%; in the experiment on NCI-H322M lung it was 91.4%; in the experiment with HOP-62 NSCLC, 74.3%; with HOP-92 NSCLC it was 55.2%; in the experiment with A549/ATCC NSCLC, 53.5%. Also, the growth with 786-0 renal is 84.7%; in the experiment on COLO 205 colon it was 74.9%; in the experiment with DU-145 prostate it was 94.5%; in the experiment with K-562 leukemia it was 61.9%; in the experiment with MALME-3M melanoma, 83.1%; with MDA-MB-231 breast, 81.1%. Moreover, the growth in the experiment on RXF 393 renal was 72.7%; in the experiment on SF-268 CNS, 77.8%; in the experiment on SF-295 CNS it was 82.7%; with SF-539 CNS, 93.8%; with UACC-257 melanoma, 50.4%; with M14 melanoma, 79.9%.

For the compound `Clc1ccc(C2=NN(c3ccc(Cl)cc3)C(c3cccc(Nc4ccnc5cc(Cl)ccc45)c3)C2)cc1` (stereo not drawn), the growth is 85.2% in the experiment on NCI-H23 lung; 88% with NCI-H226 lung; 87.7% in the experiment with NCI-H322M lung; 69.4% in the experiment on HOP-62 NSCLC; 88% with HOP-92 NSCLC; 70.9% with A549/ATCC NSCLC. The growth with 786-0 renal is 85.3%; in the experiment with COLO 205 colon, 72.8%; in the experiment with DU-145 prostate, 96.2%; in the experiment on K-562 leukemia, 75.1%; with MALME-3M melanoma, 87.1%; in the experiment with MDA-MB-231 breast, 84.5%. In addition, the growth in the experiment on RXF 393 renal was 82.5%; in the experiment on SF-268 CNS it was 84.3%; with SF-295 CNS, 88.6%; in the experiment on SF-539 CNS, 96.5%; in the experiment with UACC-257 melanoma, 76.8%; in the experiment with M14 melanoma, 84.8%.
